Screens from PubChem.
S1P4 agonist = activates the human S1P4 receptor. 220,000 compounds, 0.35% hits. activation, % at 4.98 µM. S1P4-expressing cell line, agonist reporter assay. O95977; in the data active = activation above about 11%;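 note: 0% = DMSO vehicle and 100% = reference agonist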
Target sequence (O95977 whole entry, looked up): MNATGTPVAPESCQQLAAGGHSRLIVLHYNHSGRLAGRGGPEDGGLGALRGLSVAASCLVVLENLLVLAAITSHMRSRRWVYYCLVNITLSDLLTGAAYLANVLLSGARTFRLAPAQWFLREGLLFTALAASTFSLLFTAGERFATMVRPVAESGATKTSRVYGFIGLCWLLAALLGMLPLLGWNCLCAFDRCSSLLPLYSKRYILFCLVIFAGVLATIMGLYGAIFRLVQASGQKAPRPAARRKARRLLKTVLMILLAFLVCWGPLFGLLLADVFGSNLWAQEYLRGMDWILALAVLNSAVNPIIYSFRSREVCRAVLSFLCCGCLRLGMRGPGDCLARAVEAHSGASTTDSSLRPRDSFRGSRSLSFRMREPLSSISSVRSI
Redox H2O2 prof = compounds producing H2O2 with reducing agent – biochemical, NIH compound library profiling, artefact control for MLSCN library redox annotation, primary screen; activation, % at 10 µM; AID 878; 200,000 compounds, 0.03% hits; DTT-dependent redox cycling H2O2, phenol red/HRP absorbance; 100% = 100 µM peroxide control, 0% = buffer;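 active = activation of at least 50% relative to the plate's high and low controls in the primary single-dose screen; inactive = activation below 50%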;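 note: compound incubated with DTT at 0.8 mM final as the reducing agent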
p97 inhibitor = blocks human p97 ATPase activity. P55072. recombinant p97 ATPase, Kinase-Glo ATP luminescence, 3 h. inhibition, % at 8 µM. 220,000 compounds, 0.42% hits. AID 1481; in the data active = inhibition above about 15%;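 note: 0% = DMSO vehicle and 100% = wells lacking enzyme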
S1P4 antag = blocks the human S1P4 receptor; O95977; S1P4-expressing cells, antagonist mode, reporter read-out; inhibition, % at 4.98 µM; 220,000 compounds, 0.26% hits; AID 1510; in the data active = inhibition above about 29%;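 note: 0% = wells stimulated with agonist and 100% = vehicle wells without agonist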
Arbovirus anti = blocks arbovirus infection | inhibition, % at 10 µM | 200,000 compounds, 0.37% hits | AID 1251 | arbovirus infection cell-based antiviral screen; in the data active = inhibition above about 30%
S1P3 antag = antagonists of human S1P3 receptor. Q99500. CHO S1P3 NFAT-BLA reporter, FRET fluorescence, antagonist mode. inhibition, % at 4.98 µM. 170,000 compounds, 0.27% hits;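 active = inhibition above the plate cutoff, the mean inhibition of test wells on that plate plus 3 SD, cut at about 28% in these data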;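 note: cells challenged with S1P at its EC80 of 0.8 µM; blue over green emission ratio from cleaved BLA substrate after 4 h stimulation; 0% = S1P-stimulated wells and 100% = unstimulated DMSO-only wells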
p97 inh conf = human p97 ATPase inhibition, confirmation. shares compounds with p97 inhibitor. recombinant p97 ATPase, Kinase-Glo ATP luminescence. inhibition, % at 8 µM. 760 compounds, 44% hits;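 active = percent inhibition of p97 ATPase above a set limit, the primary screen's mean plus 3 SD, cut at about 15% in these data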;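 note: 0% = DMSO wells and 100% = wells lacking p97 protein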
The depositor's hits bear a star; / = not tested or not shown. A selection: hits, their analogues and other compounds. The true share with any hit is near 1.6%.

SMILES	S1P4 agonist	Redox H2O2 prof	p97 inhibitor	S1P4 antag	Arbovirus anti	S1P3 antag	p97 inh conf
CC1=NN(c2ccc(Cl)c(C(=O)O)c2)C(=O)/C1=C\c1ccc(-c2ccc(C(=O)O)cc2)o1	1	-1	6	3	2	-7	/
O=C1NC(=S)S/C1=C\C=C\c1ccc([N+](=O)[O-])o1	0	/	45*	-2	/	9	18*
Cc1ccc(S(=O)(=O)N2CCN(C(C(=O)Nc3ccc(F)cc3)c3ccccc3)CC2)cc1 (stereo unspecified)	-3	0	-3	-1	7	4	/
Cc1ccc(NC(=S)N2CCCC(O)C2)cc1 (stereo unspecified)	1	-4	60*	-13	5	-20	2
O=C(O)c1ccc2c(=O)n3c(nc2c1)/C(=C/c1cccc(Cl)c1Cl)CCCC3	0	0	-5	1	12	1	/
O=C(CCl)N=c1sccn1Cc1ccccc1Cl	0	/	12	26	/	10	/
N#Cc1c(NC(=O)c2ccc(Br)o2)n(-c2ccccc2)c2nc3ccccc3nc12	1	/	47*	12	/	-54	41*
Cc1nc2ccc(NC(=O)c3ccc(Cl)c(S(=O)(=O)N(C)c4ccccc4)c3)cc2s1	1	0	0	-14	-5	11	/
C=CCn1c(Cc2csc(N)n2)nnc1SCC(=O)Nc1ccccc1C(F)(F)F	-2	0	1	-4	5	/	/
S=C(NC1CCCCC1)NC1CC2CCC(C1)N2Cc1ccccc1 (stereo unspecified)	1	-1	2	-15	2	-35	/
CCCCn1c(=O)nc2n(-c3ccccc3)c3ccccc3cc-2c1=O	1	-5	-2	-18	18	/	/
O=C(COc1ccc(C2SCCS2)cc1)NNC(=O)C(Cl)Cl	0	/	26*	-2	/	4	9
C=CC[n+]1c(-c2ccc(OC)cc2)csc1NNC(=O)Nc1ccccc1	3	0	17*	-11	22	/	1
CC(=O)NCc1ccc(C(=O)O)cc1	0	/	2	2	/	-6	/
NC(=S)NNc1cccc2cccnc12	0	0	16*	-3	-29	-1	11
Cc1ccccc1-n1c(N)c(C(=O)Nc2ccc(F)cc2)sc1=S	4	0	6	-20	15	-3	/
CCc1ccccc1NC(=O)CSc1nc2c(c(-c3ccco3)c1C#N)CCCC2	1	4	2	-12	-6	-14	/
COc1ccc(C(c2c(C)[nH]n(-c3ccccc3)c2=O)c2c(C)[nH]n(-c3ccccc3)c2=O)cc1OC	0	0	30*	0	1	-3	5
O=C(CSc1cccc2cccc(Cl)c12)NC1=NCCS1	2	-1	-5	-30	16	4	/
O=C(OCc1ccccc1)C1=[N+]([O-])OC(C(=O)OCc2ccccc2)C1c1c[nH]c2ccccc12 (stereo unspecified)	-3	-12	28*	-10	-11	/	36*
Cc1ccccc1NC(=S)NCC(c1cccnc1)N(C)C (stereo unspecified)	1	0	-9	-12	-7	-2	/
CS(=O)(=O)c1ccc(C(=O)NC2CCCc3ccccc32)cc1 (stereo unspecified)	0	-2	1	-17	7	16	/
OCC#Cc1ncc(C(F)(F)F)cc1Cl	-1	-1	28*	-27	2	8	33*
CCOc1ccccc1CN1C(=O)c2ccccc2C1C(=O)NC(C)CC (stereo unspecified)	1	0	19*	-9	1	/	9
O=C(Cc1ccccc1)NC1(O)C(=O)c2ccccc2C1=O	-3	/	16*	-6	/	5	15*
SMILES	S1P4 agonist	Redox H2O2 prof	p97 inhibitor	S1P4 antag	Arbovirus anti	S1P3 antag	p97 inh conf
O=C(Nc1sc2c(c1C(=O)NCC1CCCO1)CCCC2)c1cccs1 (stereo unspecified)	1	1	1	-4	-4	-22	/
CC1=Nc2ccccc2/C1=C/c1sc(=N)n(-c2nccs2)c1O	-2	-4	29*	6	-30	/	36*
O=C(O)c1ccc(NS(=O)(=O)c2ccc3c(c2)C2C=CCC2C(c2ccccc2F)N3)cc1 (stereo unspecified)	3	0	32*	-11	14	-5	37*
CCOC(=O)c1[nH]c2ccc(Br)cc2c1NC(=O)CCN1CCC(C(=O)OCC)CC1	-3	1	18*	7	7	/	16*
Cc1cc(/C=C2\SC(=S)NC2=O)c(C)[nH]1	0	0	15*	-7	4	-1	13
CSc1ncc(Cl)c(C(=O)Nc2cccc(C)c2)n1	-1	0	3	-8	3	2	/
Cc1cc(N)c2cc(NC(=O)/C=C/c3ccccc3Cl)ccc2n1	0	/	24*	-6	/	-7	23*
Cc1nn(Cc2ccc(F)cc2)c(C)c1NC(=O)c1cc(-c2ccc3c(c2)OCO3)on1	0	-1	0	-4	-30	6	/
Cc1ccc(C(=O)NC2(O)C(=O)c3ccccc3C2=O)cc1C	1	/	26*	1	/	-1	26*
COc1ccc(C2CC(c3cccs3)=NN2C(=S)Nc2ccccc2)cc1OC (stereo unspecified)	2	1	10	-5	7	1	/
O=c1nccc(SCc2ccc(Cl)cc2Cl)[nH]1	0	/	4	-10	/	-7	/
CCOC(=O)c1[nH]c2ccc(Br)cc2c1NC(=O)CCN1CCN(C(=O)OCC)CC1	-1	-1	3	9	5	/	/
Nc1cccc2cnccc12	1	4	16*	5	-2	-19	8
CC(C(=O)N(C1CC1)C1(C(=O)Nc2ccccc2)CCCC1)N1C(=O)c2ccccc2C1=O (stereo unspecified)	-1	-1	-2	-23	5	24	/
O=C(CNC(=S)N(Cc1ccccc1)Cc1cccnc1)NC1CCCC1	0	-1	-5	-8	-1	-3	/
COC(=O)C1=C(O)C(C(=O)OC)C(c2ccc(C)cc2)C(C#N)(C#N)C1c1ccc(C)cc1 (stereo unspecified)	0	4	4	-27	-2	/	/
Cc1nn(C)c(C(=O)Nc2ccc(Cl)c([N+](=O)[O-])c2)c1Cl	1	0	1	-15	-5	-13	/
Cc1ccc(C)c(NC(=O)c2ccccc2C(=O)c2ccccc2)c1	-1	-1	3	-8	-1	-8	/
O=C(COC(=O)c1ccc2c(c1[N+](=O)[O-])C(=O)c1ccccc1C2=O)NC1CC1	-3	-1	23*	16	-17	11	29*
COCCN=c1scc(-c2ccccc2)n1/N=C/c1c[nH]c2ccccc12	9	1	5	-6	-30	1	/
O=C(O)CCCN1C(=O)/C(=C\c2ccc(-c3nc4ccccc4s3)o2)SC1=S	3	/	15*	-5	/	-18	3
CCc1nnc(NC(=O)CSc2nnc(-c3cc4ccccc4cc3O)n2CC)s1	0	-2	0	-28	21	-47	/
O=C1S/C(=C\C=C\c2ccco2)C(=O)N1c1ccc(O)cc1	-1	1	43*	-14	13	-3	11
